Source: PubChem (National Center for Advancing Translational Sciences (NCATS))
IL1B secr inh – blocks inflammasome-driven IL-1 beta release; THP-1 LPS/ATP IL-1B secretion, AlphaLISA, 16 h; hits give low values; activity change, % at 57.5 µM; actives 4.7% (n = 360,000); AID 743279; in the data active = activity change below about -50%; inconclusive = mostly about -30% to -49%
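Secreted IL-1B measured by AlphaLISA bead assay after 16 h compound exposure of THP-1 cells; compounds (final up to 57.5 uM) added 1 h before LPS (250 ng/mL) and ATP (1.25 mM) stimulation; lower signal means less secretion.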
HT1080-NT tox – kills 2HG-producing HT-1080-NT fibrosarcoma cells. AID 686970. HT-1080-NT fibrosarcoma viability, CellTiter-Glo ATP luminescence, 48 h. actives 1.6% (n = 360,000). Potency, µM (series often up to 46.1 µM), for the others: top-dose activity, negative = less viability, actives largely listed as cytotoxic;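 also: NT is the 2HG producing partner of a matched IDH1 knockdown line; potency is read from the fitted curve at half-maximal effect; 0% = DMSO-treated cells and -100% = media-only wells without cells; nearly all actives have a fitted effect of over 55% in size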
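A 48-hour cytotoxicity screen used HT-1080-NT cells plated 2 hours before compound delivery. ATP-based CellTiter-Glo luminescence measured viability, normalized to DMSO and no-cell controls.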
DT40 TDP1 no CPT – qHTS for Inhibitors of human tyrosyl-DNA phosphodiesterase 1 (TDP1): qHTS in cells in absence of CPT; DT40 Tdp1-/- hTDP1 cells, no CPT, ATP luminescence, 48 h; Potency, µM (highest dose often 46.2 µM), for the others: at the highest dose activity change, negative = growth inhibition, actives largely listed as inhibitors; actives 15% (n = 420,000); AID 686978, 2013; also: potency is read from the fitted curve at half-maximal effect; nearly all actives have a fitted effect of over 55% in size
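No-CPT arm: Tdp1-/-;hTDP1 DT40 cells (400/well) plus compounds, incubated ≥48 hr at 37 °C. Readout CellTiter-Glo luminescence.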
HT1080 IDH1KD tx – HT-1080 IDH1 knockdown cell toxicity (counter line). Potency, µM (doses to about 46.1 µM), inactives show at the top dose activity, negative = toxicity, most hits filed as cytotoxic. actives 2% (n = 360,000). HT-1080 IDH1 knockdown viability, ATP luminescence, 48 h;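 also: potency is read from the fitted curve at half-maximal effect; 0% = DMSO wells and -100% = cell-free medium wells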
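In this qHTS, HT-1080 cells depleted of IDH1 are exposed for 48 h at 37 °C to compound titrations. Toxicity is scored from CellTiter-Glo luminescence, with DMSO as full viability and medium alone as none.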
uPA generation – inhibitors of cell surface uPA generation; Potency, µM (top dose mostly 38.3 µM), for the others: at the top dose activity change, negative = inhibition, most hits filed as inhibitors; actives 0.31% (n = 330,000); cell surface uPA generation assay, qHTS; AID 540303; active = well fitted inhibition curve with a large enough effect; inconclusive = small, poorly fitted or top-dose-only effect; inactive = no such curve, though single readings can be large or run the other way; tested in mouse RAW 264.7 cells; also: potency is read from the fitted curve at half-maximal effect; nearly all actives have a fitted effect of over 55% in size
TDP1 cell CPT – DT40-hTDP1 cell growth loss with CPT. chicken DT40 Tdp1-/-;hTDP1 cells + 20 nM CPT, ATP luminescence, 48 h. Potency, µM (highest dose often 46.2 µM), for the others: at the highest dose activity change, negative = growth inhibition, hits mostly inhibitors. actives 12% (n = 420,000). AID 686979; also: potency is read from the fitted curve at half-maximal effect; nearly all actives have a fitted effect of over 55% in size
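Chicken DT40 Tdp1-/- cells stably complemented with human TDP1 were seeded at 400 cells/well in medium containing 20 nM camptothecin, exposed to pin-transferred compounds, and grown at 37 °C for at least 48 hr. Viability was read as ATP luminescence.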
Active calls of the source: *; i = inactive; ? = inconclusive; / = not tested or not shown; [ ] = remark or other dose. In the library only some 19% were active in any assay of this set; here they are far more common. Unless noted, calls follow the shape of the dose curve; as a rule, active = well fitted curve in the direction sought with a large enough effect; inconclusive = small, poorly fitted or top-dose-only effect, or another doubt; inactive = no such curve, though single readings can be large; an effect the other way counts as inactive or inconclusive. Unless noted, % is scaled to controls: 0 for no effect and ±100 for the full control effect.

SMILES	IL1B secr inh	HT1080-NT tox	DT40 TDP1 no CPT	HT1080 IDH1KD tx	uPA generation	TDP1 cell CPT
COc1ccc2cc(CNCc3nonc3C)c(N3CCCC(CO)C3)nc2c1 (configuration not stated)	/	/	-13.0%	/	/	15.1%[9.04 µM]
CCN(CC)S(=O)(=O)c1ccc2c(c1)N(CC(=O)N(C)Cc1ccccc1)C(=O)CO2	/	/	25.9µM*	/	/	?
CCOc1ccc(C(=O)Nc2ccc(N3CCCC3)cc2)cc1	-12.3	-0.9%	-23.5%	-3.9%	4.1%	-30.0%
O=C(CCl)Nc1cn(-c2ccccc2)nc1-c1ccc(F)cc1	-107.1*	8.2µM*	3.66µM*	4.61µM*	-13.1%	4.61µM*
COc1ccc2c(c1)c1c(c(=O)n(CCc3ccccc3)c(=O)n1Cc1ccc(F)cc1)n2C	/	/	-12.2%	/	/	-7.6%
Cc1cc(C(=O)CSc2nnnn2-c2ccccc2)c(C)n1CCc1ccccc1	-13.2	-13.9%	?	-9.9%	3.5%	-7.2%
OCCN1CCN(c2ncnc3sc4c(c23)CCCC4)CC1	-0.6	-2.6%	?	-11.8%	-4.1%	?
COc1ccc(-c2ccc(=O)n(CC(=O)Nc3ccc(N(C)C)cc3)n2)cc1	/	/	1.4%	/	/	0.9%
COc1ccc(C(=O)Nc2ccc3oc(-c4cc(Cl)ccc4Cl)nc3c2)cc1Br	/	/	5.9%	/	/	-2.6%
CC(=O)Nc1nonc1-c1nnc(SCc2cccc(Br)c2)n1C	/	/	18.4µM*	/	/	16.4µM*
Cc1ccc(/C=N/Nc2nncc(-c3ccccc3)n2)o1	-9.4	-23.3%	?	-19.8%	-1.2%	-5.0%
O=C(COC(=O)CNC(=O)c1ccc(Cl)cc1Cl)NNC(=O)c1ccccc1F	1.5	8.2%	-18.3%	18.5%	3.2%	11.4%
O=C1N=C(N2CCCCC2)S/C1=C\c1ccncc1	-52.0*	-27.4%	-29.1%	-24.7%	-3.3%	6.2%
COC(=O)[C@H]1C[C@H](OC(=O)NCc2ccco2)[C@@]2(O)CN(S(=O)(=O)c3ccc(C)cc3)CC2[C@H]1C(=O)OC (some centres not stated)	-64.5*	3.3%	?	8.7%	/	?
COc1cccc(C(c2sc3nc(-c4ccco4)nn3c2O)N2CCOCC2)c1 (configuration not stated)	/	/	-10.1%	/	/	-3.0%
Cc1onc(-c2ccccc2Cl)c1C(=O)Oc1cccc2cccnc12	0.0	-3.4%	2.91µM*	23.1µM*	7.1%	4.11µM*
CC1CCc2cc(F)ccc2N1C(=O)c1ccc2c(c1)OCO2 (configuration not stated)	-1.2	-18.6%	14.6µM*	-8.9%	3.7%	?
Cc1ccc2oc(/N=C(\N)NC(=O)C3CC3)nc2c1	-20.2	-14.1%	4.61µM*	?	?	9.2µM*
Fc1ccccc1Cc1noc(CN2CCC(OCc3cccnc3)CC2)n1	8.3	0.2%	23.1µM*	-0.3%	1.7%	?
O=C(Nc1ccccc1C(F)(F)F)c1cc2nc(-c3ccccc3)cc(-c3ccccc3)n2n1	/	/	-13.8%	/	/	-13.4%
CCOc1ccc(CC(=O)Nc2c(C(=O)c3ccccc3)oc3ccc(Cl)cc23)cc1OCC	/	/	?	/	/	2.3%
Cc1cc2nc(-c3ccc(SCc4ccc(C(=O)O)cc4)nc3)[nH]c2cc1C	70.8	?	?	?	-6.2%	?
CC(=O)c1cc(F)c(N2CCN(C(=O)C(C)(C)C)CC2)cc1C	-2.6	10.9%	20.6µM*	10.8%	2.7%	20.6µM*
CC1CN(C(=O)N2CCC(C(=O)N3CCN(c4ccccc4)CC3)CC2)c2cc(Cl)ccc2O1 (configuration not stated)	/	/	13µM*	/	/	13µM*
COC(=O)c1ccc(C(c2c(C)n(C)n(-c3ccccc3)c2=O)c2c(C)n(C)n(-c3ccccc3)c2=O)cc1	18.9	10.8%	27.2%	8.6%	-27.4%	-11.4%
Cc1cc(F)ccc1S(=O)(=O)N1CCCOC1CNC(=O)C(=O)NCc1ccncc1 (configuration not stated)	i	1.2%	-3.1%	-8.5%	-0.1%	-0.1%
